Experimental data: PubChem BioAssay
Several values for one entry are separate records, joined by “and”; a condition that tells them apart may be missing. Equal values may be shown once. Results filed as inconclusive are left out. For some of these results: Results with a measured potency or affinity are listed apart. Activity calls are given as the source filed them. Unless noted, no rule for the calls is given here.

Legend:
[1] = biological target: ATP-dependent translocase ABCB1 (Homo sapiens) (UniProt P08183); assay: P-glycoprotein substrate transport blockade – cell-based (AID 377; in the data active = fluorescence slope change above about 50%); conditions: MDR1-expressing cells, fluorescent substrate accumulation slope; stronger effect = higher value; concentration not given here
[2] = growth inhibition, single agents and combos, LFS_MB_1R, cell-based, cisplatin or BGB combos, synergistic combos for chromothripsis tumors (AID 1671452; in the data active = inhibition above about 80%;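 also: cells exposed for 96 hours before readout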); conditions: LFS_MB_1R medulloblastoma cells, stronger effect = higher value
[3] = growth inhibition, single agents and combos, CRL2098, cell-based, BGB or cisplatin IC20 combos, synergistic combos for chromothripsis tumors (AID 1671454; in the data active = inhibition above about 80%;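 also: cells exposed for 96 h before readout; 0% = vehicle DMSO and 100% = killing by high DMSO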); conditions: CRL2098 osteosarcoma cells, drug combinations, stronger effect = higher value
[4] = growth inhibition, single agents and combos, HD-MB03, cell-based, BGB or cisplatin IC20 combos, synergistic combos for chromothripsis tumors (AID 1671455; in the data active = inhibition above about 83%;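 also: 0% = vehicle DMSO and 100% = high DMSO as cytotoxic control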); conditions: HD-MB03 medulloblastoma cells, stronger effect = higher value
[5] = growth inhibition, single agents and combos, UWB1.289, cell-based, BGB or cisplatin combos, synergistic combos for chromothripsis tumors (AID 1671456; in the data active = inhibition above about 80%;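 also: cells exposed to compound for four days; 0% = vehicle DMSO and 100% = killing by high DMSO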); conditions: UWB1.289 ovarian carcinoma cells, stronger effect = higher value
[6] = growth inhibition, single agents and combos, LFS_MB_2R, cell-based, cisplatin combos, synergistic combos for chromothripsis tumors (AID 1671457; in the data active = inhibition above about 80%;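 also: cells exposed to compound for four days before readout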); conditions: LFS_MB_2R medulloblastoma cells, stronger effect = higher value
[7] = growth inhibition, MDA-MB-436, cell-based, BGB or cisplatin combos, synergistic combos for chromothripsis tumors (AID 1671458); conditions: MDA-MB-436 breast carcinoma growth inhibition, drug combinations, stronger effect = higher value;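 also: cells exposed for 96 hours; 0% = vehicle DMSO and 100% = killing by high DMSO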
[8] = UWB1.289_BRCA1 ovarian cancer growth, cell-based, BGB or cisplatin combinations (AID 1671459; in the data active = inhibition above about 80%); conditions: UWB1.289 BRCA1 ovarian carcinoma, drug combinations, stronger effect = higher value
[9] = drug combination toxicity in non-malignant astrocytes – cell-based, BGB or cisplatin IC20 combos, cytotoxicity control for chromothriptic childhood tumor combination screen (AID 1671460; in the data active = inhibition above about 80%;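 also: cells exposed to compounds for 96 hours before viability readout; 0% = vehicle and 100% = killing control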); conditions: Human astrocytes, viability inhibition, drug combinations, at 0.5 µM, stronger effect = higher value
[10] = BT084 cell growth, single and combined drugs, ICGC_MB145, cisplatin and BGB IC40 combos (AID 1671461; in the data active = inhibition above about 80%;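 also: cells exposed to drugs for 96 hours; 0% = vehicle DMSO and 100% = high DMSO full killing control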); conditions: BT084 medulloblastoma cells, drug combinations, stronger effect = higher value
[11] = RCMB18 cell growth, single agent and combined, cisplatin and BGB IC40 combos (AID 1671462; in the data active = inhibition above about 80%;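 also: cells exposed to compound for four days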); conditions: RCMB18 medulloblastoma cells, stronger effect = higher value
[12] = CRL1545 cell growth, single agent and combined, cisplatin and BGB IC20 combos (AID 1671464; in the data active = inhibition above about 80%;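 also: cells exposed to compound for 96 hours before readout; 0% = vehicle DMSO and 100% = high DMSO killing control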); conditions: CRL1545 osteosarcoma cells, stronger effect = higher value
[13] = blockers of polyQ-driven CASP3 activation – cell-based (AID 1583); conditions: polyglutamine-induced caspase-3 activation, cell assay; stronger effect = higher value;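 tested at 10 µM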
[14] = yeast 75Q aggregation reduction – 75Q-TubU reporter (AID 1593); conditions: Yeast 75Q polyglutamine aggregation reporter
[15] = restoration of touch response, mutant HTT neurons – whole organism, C. elegans mechanosensory neurons, N-terminal huntingtin (AID 1599); conditions: C. elegans polyQ-huntingtin mechanosensory neurons, stronger effect = higher value
[16] = blockers of cytochrome c efflux from mitochondria – biochemical, purified mitochondria (AID 1603); conditions: stronger effect = lower value;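 also: mouse liver mitochondria challenged with calcium chloride; signal normalized to the plate average as 100%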
[17] = signal quenchers or enhancers, Cy5 substrate/SSB – biochemical, NIH Clinical Collection, E. coli SSB, artefact control for HCV NS3 helicase inhibitor project (AID 743268); conditions: Cy5-oligo bound E. coli SSB, fluorescence interference
[18] = system: Hepatitis C virus NS3 helicase; assay: blockers of NS3h binding to DNA – biochemical, fluorescence polarization, NIH Clinical Collection, primary screen (AID 743270); conditions: NS3 helicase binding to Cy5-dT15 DNA, stronger effect = higher value, concentration not given here
[19] = biological target: Single-stranded DNA-binding protein (Escherichia coli (strain K12)) (UniProt P0AGE0); assay: SSB-ssDNA binding inhibitors – biochemical, fluorescence polarization, NIH Clinical Collection, counter-screen for HCV NS3 helicase inhibitor project (AID 743271; in the data active = inhibition above about 28%); conditions: E. coli SSB-DNA binding, stronger effect = higher value, concentration not given here
[20] = compounds distorting NS3 helicase fluorescence signal – biochemical, NIH Clinical Collection, artefact control for HCV NS3 helicase inhibitor project (AID 743272); conditions: fluorescence interference counterscreen, HCV NS3 helicase assay; stronger effect = lower value;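 also: HCV NS3 helicase with a Cy5 labelled single stranded DNA probe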
[21] = measured here: combination with cisplatin, at 0.5 µM
[22] = measured here: combination with cisplatin, at 5 µM

Chain of ATP-dependent translocase ABCB1 (Homo sapiens) (P08183 whole entry, looked up): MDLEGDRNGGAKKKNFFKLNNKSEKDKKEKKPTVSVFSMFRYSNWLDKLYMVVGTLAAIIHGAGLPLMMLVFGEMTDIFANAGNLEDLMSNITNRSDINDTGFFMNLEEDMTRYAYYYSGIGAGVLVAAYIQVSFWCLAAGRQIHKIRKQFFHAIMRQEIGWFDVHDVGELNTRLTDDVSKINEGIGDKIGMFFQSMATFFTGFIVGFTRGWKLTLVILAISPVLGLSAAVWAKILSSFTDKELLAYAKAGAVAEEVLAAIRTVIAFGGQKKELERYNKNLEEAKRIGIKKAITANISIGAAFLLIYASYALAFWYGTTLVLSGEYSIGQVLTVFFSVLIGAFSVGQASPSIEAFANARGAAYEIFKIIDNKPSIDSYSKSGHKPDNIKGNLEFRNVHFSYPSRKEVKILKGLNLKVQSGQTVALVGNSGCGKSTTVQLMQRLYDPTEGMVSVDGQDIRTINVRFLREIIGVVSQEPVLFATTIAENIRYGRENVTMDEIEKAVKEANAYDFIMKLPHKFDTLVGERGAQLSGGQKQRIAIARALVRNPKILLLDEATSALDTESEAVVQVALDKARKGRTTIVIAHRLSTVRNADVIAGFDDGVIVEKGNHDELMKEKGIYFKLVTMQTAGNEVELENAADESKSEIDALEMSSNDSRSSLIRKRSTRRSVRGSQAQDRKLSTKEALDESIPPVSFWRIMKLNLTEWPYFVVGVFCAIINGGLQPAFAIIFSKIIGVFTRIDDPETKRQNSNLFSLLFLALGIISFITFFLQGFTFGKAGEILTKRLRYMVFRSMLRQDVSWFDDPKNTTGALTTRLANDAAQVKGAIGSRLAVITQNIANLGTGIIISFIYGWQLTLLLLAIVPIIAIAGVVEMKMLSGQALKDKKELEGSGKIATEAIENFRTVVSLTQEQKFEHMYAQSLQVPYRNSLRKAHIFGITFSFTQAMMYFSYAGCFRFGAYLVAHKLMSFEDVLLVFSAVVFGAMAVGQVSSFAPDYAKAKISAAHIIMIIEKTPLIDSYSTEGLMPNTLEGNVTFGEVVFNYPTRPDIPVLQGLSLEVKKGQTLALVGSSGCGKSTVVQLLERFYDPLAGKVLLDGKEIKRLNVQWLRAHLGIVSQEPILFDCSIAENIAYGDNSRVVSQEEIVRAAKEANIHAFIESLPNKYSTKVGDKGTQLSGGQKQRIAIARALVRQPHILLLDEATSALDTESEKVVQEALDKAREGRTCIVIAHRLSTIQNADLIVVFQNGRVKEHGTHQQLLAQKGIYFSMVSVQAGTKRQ

With O=C(c1ccc(OCCN2CCCCC2)cc1)c1c(-c2ccc(O)cc2)sc2cc(O)ccc12 the fluorescence slope change [1] was 82.4% (active).
With CCN(CC)CC#CCOC(=O)C(O)(c1ccccc1)C1CCCCC1 (stereo unspecified) the fluorescence slope change [1] was 225% (active).
With O=c1[nH]c(=O)n(C2CCCO2)cc1F (stereo unspecified) the inhibition ([2]; at 0.5 µM) was -5.43% (inactive) and -39.4% (inactive), the inhibition ([2]; measured here: combination with BGB IC40, at 0.05 µM) was 2.48% and -16.7% and the inhibition [2, 21] was -8.32% and -55.8%. For the same molecule, the inhibition [2, 22] was -0.329% and -28.6%, the inhibition ([3]; at 0.5 µM) was 3.75% (inactive) and -63.9% (inactive) and the inhibition ([3]; measured here: combination with BGB at IC20, at 0.5 µM) was 7.31% and -58.1%. The inhibition ([3]; measured here: combination with cisplatin at IC20, at 0.5 µM) was 18.7% and -78.1%, the inhibition ([4]; at 0.5 µM) was 1.31% (inactive) and -8.99% (inactive) and the inhibition ([4]; measured here: combo with BGB at IC20, at 0.5 µM) was -4.63% and -10.8%. For the same molecule, the inhibition ([4]; measured here: combo with cisplatin at IC20, at 0.5 µM) was 6.01% and -7.71%, the inhibition ([5]; at 0.5 µM) was 3.3% (inactive) and -11.4% (inactive) and the inhibition ([5]; measured here: inhibition with BGB combination, at 0.05 µM) was 7.79% and -33%. The inhibition ([5]; measured here: inhibition with cisplatin combination, at 0.05 µM) was 4.79% and -22.4%, the inhibition ([6]; at 0.5 µM) was -0.54% (inactive) and -25.9% (inactive) and the inhibition [6, 21] was 8.78% and -21.2%. The inhibition [6, 22] was 11.8% and -36.1%, the inhibition ([7]; at 0.5 µM) was -0.47% (inactive) and -23.2% (inactive) and the inhibition ([7]; measured here: BGB combination, at 0.5 µM) was -3.41% and -22.4%. For the same molecule, the inhibition ([7]; measured here: BGB combination, at 5 µM) was -17.4% and -31.2%, the inhibition ([7]; measured here: cisplatin combination, at 0.5 µM) was 0.87% and -34.6% and the inhibition ([7]; measured here: cisplatin combination, at 5 µM) was -5.11% and -24.1%. For the same molecule, the inhibition ([8]; BGB combination, concentration series, at 5 µM) was 6.02% and -15.3%, the inhibition ([8]; at 0.5 µM) was 3.23% (inactive) and -25.5% (inactive) and the inhibition ([8]; cisplatin combination, concentration series, at 5 µM) was 12% and 0.169%. For the same molecule, the inhibition [9] was 4.65% (inactive) and -9.75% (inactive), the inhibition ([9]; measured here: combo with BGB IC20) was 0.017% and -11.8% and the inhibition ([9]; measured here: combo with cisplatin IC20) was 11% and -8.67%. For the same molecule, the inhibition ([10]; at 0.5 µM) was 11.3% (inactive) and -10.3% (inactive), the inhibition ([10]; cisplatin combination, at 0.5 µM) was -7.35% and -15% and the inhibition ([10]; cisplatin combination, at 5 µM) was -13.3% and -155%. The inhibition ([10]; measured here: BGB IC40 combination 0.05 uM, at 0.05 µM) was 5.6% and -35.5%, the inhibition ([10]; single agent, at 5 µM) was 10.4% and -13.1% and the inhibition ([11]; at 0.5 µM) was 1.7% (inactive) and -8.58% (inactive). For the same molecule, the inhibition ([11]; cisplatin combo, at 5 µM) was 12.7% and -18.4%, the inhibition ([11]; measured here: BGB IC40 combination, at 0.05 µM) was -6.79% and -15.3% and the inhibition [11, 21] was 2.62% and -23%. The inhibition ([11]; single agent, at 5 µM) was -0.936% and -12.4%, the inhibition ([12]; at 0.5 µM) was -31.3% (inactive) and -16.2% (inactive) and the inhibition ([12]; measured here: with BGB IC20 combination, at 0.5 µM) was -54.2% and -32.2%. For the same molecule, the inhibition ([12]; measured here: with cisplatin IC20 combination, at 0.5 µM) was -19.9% and -9.92%, the inhibition ([12]; single agent, at 0.05 µM) was 6.98% and -30.8% and the inhibition ([12]; single agent, at 5 µM) was -17.9% and -2.7%.
Molecule NC(Cc1cc(I)c(Oc2ccc(O)c(I)c2)c(I)c1)C(=O)O (stereo unspecified) has an inhibition [13] of 2%, a score [14] of 1.27 and a rescue above control [15] of -0.14. The cytochrome c release ratio [16] was 4.78, the fluorescence ratio [17] was 0.99 (inactive) and the inhibition [18] was -1.36% (inactive). The inhibition [19] was 1.81% (inactive) and the fluorescence ratio [20] was 0.92 (inactive).
For C=CCc1ccc(O)c(-c2ccc(O)c(CC=C)c2)c1, the fluorescence ratio [17] was 0.94 (inactive), the inhibition [18] was 5.94% (inactive) and the inhibition [19] was 5.29% (inactive). For the same molecule, the fluorescence ratio [20] was 0.94 (inactive).
For O=C(NC(CO)C(O)c1ccc([N+](=O)[O-])cc1)C(Cl)Cl (stereo unspecified), the fluorescence ratio [17] was 0.1 (active), the inhibition [18] was -4.09% (inactive) and the inhibition [19] was 4.1% (inactive). For the same molecule, the fluorescence ratio [20] was 1.03 (inactive).
In the case of CCOC(=O)CCC(=O)OC1C(OC2C(C)C(OC3CC(C)(OC)C(O)C(C)O3)C(C)C(=O)OC(CC)C(C)(O)C(O)C(C)C(=O)C(C)CC2(C)O)OC(C)CC1N(C)C (stereo unspecified), the fluorescence ratio [17] is reported as 1.07 (inactive), the inhibition [18] is reported as 0.45% (inactive) and the inhibition [19] is reported as 0.29% (inactive). For the same molecule, the fluorescence ratio [20] was 0.98 (inactive).
For CC(C)OC(=O)CCC/C=C\C[C@@H]1[C@@H](CC[C@@H](O)CCc2ccccc2)[C@H](O)C[C@@H]1O, the fluorescence ratio [17] was 0.97 (inactive), the inhibition [18] was 0.4% (inactive) and the inhibition [19] was -5.49% (inactive). For the same molecule, the fluorescence ratio [20] was 0.95 (inactive).
CN1CCC[C@H]1c1cccnc1 gave an inhibition [13] of -24.3%, a score [14] of 1.39 and a rescue above control [15] of 3.58. For the same molecule, the cytochrome c release ratio [16] was 0.71, the fluorescence ratio [17] was 1.1 (inactive) and the inhibition [18] was -3.18% (inactive). For the same molecule, the inhibition [19] was -0.48% (inactive) and the fluorescence ratio [20] was 0.97 (inactive).
